# Out of some 360,000 compounds screened, about 16,000 (4.4%) were called active. About 9% were inconclusive and are not listed. What follows is part of a selection rich in actives, with near analogues and random picks from the rest. Values without a mark were called inactive. Calls come from the whole dose curve; as a rule, active = well fitted inhibition curve with a large enough effect; inconclusive = small, poorly fitted or top-dose-only effect; inactive = no such curve, though single readings can be large or run the other way.
# Target: Bromodomain adjacent to zinc finger domain protein 2B (Homo sapiens) (UniProt Q9UIF8)
# Sequence (Q9UIF8 whole entry, looked up, the tested form may be a part): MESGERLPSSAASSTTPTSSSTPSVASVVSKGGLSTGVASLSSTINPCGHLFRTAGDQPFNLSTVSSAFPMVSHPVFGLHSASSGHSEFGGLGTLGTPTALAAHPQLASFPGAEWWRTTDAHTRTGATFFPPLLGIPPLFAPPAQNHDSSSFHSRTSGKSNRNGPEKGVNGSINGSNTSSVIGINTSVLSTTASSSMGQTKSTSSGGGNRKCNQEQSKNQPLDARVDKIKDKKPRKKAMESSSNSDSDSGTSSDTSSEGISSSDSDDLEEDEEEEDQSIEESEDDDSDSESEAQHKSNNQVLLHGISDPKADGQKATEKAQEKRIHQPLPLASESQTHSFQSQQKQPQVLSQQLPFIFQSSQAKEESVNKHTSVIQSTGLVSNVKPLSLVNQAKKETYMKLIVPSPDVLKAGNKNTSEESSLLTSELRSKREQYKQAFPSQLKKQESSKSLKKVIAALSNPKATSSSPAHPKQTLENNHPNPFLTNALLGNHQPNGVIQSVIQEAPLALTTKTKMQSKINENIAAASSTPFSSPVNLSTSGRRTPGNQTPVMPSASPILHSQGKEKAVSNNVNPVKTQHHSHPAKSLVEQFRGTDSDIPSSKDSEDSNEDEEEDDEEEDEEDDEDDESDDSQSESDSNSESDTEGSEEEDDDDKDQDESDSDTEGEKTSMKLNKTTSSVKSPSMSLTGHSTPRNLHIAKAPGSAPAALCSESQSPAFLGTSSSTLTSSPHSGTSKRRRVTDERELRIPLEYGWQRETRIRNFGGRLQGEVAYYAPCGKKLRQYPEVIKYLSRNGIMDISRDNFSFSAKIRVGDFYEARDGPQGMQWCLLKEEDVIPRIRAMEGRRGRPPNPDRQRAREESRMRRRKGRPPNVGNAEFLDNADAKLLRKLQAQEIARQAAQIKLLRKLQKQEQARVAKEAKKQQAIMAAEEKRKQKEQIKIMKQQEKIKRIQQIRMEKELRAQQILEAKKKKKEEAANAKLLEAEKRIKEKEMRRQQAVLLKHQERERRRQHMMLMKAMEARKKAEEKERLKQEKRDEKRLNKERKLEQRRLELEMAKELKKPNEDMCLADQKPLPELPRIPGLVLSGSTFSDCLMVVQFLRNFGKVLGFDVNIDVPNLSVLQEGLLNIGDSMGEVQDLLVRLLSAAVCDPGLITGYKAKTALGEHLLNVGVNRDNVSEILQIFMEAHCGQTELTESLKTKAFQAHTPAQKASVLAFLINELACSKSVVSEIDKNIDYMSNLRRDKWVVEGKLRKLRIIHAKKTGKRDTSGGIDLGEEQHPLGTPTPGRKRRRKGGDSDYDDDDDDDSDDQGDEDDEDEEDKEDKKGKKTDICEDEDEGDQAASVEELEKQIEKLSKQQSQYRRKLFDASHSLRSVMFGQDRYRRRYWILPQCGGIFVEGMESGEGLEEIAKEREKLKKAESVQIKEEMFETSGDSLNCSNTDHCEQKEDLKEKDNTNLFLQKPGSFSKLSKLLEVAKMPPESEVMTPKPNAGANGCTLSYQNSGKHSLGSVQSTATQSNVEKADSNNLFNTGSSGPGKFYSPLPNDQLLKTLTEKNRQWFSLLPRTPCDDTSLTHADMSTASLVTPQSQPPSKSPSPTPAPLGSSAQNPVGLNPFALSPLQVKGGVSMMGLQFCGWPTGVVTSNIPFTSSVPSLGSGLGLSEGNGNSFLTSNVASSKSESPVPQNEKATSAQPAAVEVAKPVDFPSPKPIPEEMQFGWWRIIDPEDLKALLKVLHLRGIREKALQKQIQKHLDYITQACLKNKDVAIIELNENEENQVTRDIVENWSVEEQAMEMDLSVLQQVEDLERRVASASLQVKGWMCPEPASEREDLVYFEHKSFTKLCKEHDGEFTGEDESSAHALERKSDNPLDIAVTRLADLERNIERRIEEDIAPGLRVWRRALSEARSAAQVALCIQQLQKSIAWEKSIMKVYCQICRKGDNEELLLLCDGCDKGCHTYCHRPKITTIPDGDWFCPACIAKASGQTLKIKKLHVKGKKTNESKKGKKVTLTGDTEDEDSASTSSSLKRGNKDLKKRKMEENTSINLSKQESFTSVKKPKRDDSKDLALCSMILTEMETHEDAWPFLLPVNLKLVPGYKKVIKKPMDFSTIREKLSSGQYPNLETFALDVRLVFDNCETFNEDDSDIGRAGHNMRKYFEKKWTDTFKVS
# Test: qHTS Assay for Inhibitors of BAZ2B; note: nearly all actives have a fitted effect of over 60% in size
# Conditions: AlphaScreen BAZ2B-H3K14Ac peptide displacement; series mostly up to 114 µM; activity change, negative = inhibition: at the top concentration
# Procedure, shortened: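 Multi-concentration screen (max 110 uM) measuring displacement of acetylated histone H3 peptide from BAZ2B by AlphaScreen, using 50 nM protein, 50 nM peptide and 10 ug/mL streptavidin donor plus Ni-chelate acceptor beads.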
# % is set by controls: 0 for no effect and ±100 for the full control effect; potency is the fitted concentration of half-maximal effect.
Compound,"activity change, negative = inhibition",Potency
Cn1nnc2c(N3CCN(c4ccccc4)CC3)ncnc21,-20.7%,–
CCOC(=O)c1cc2c(=O)n3ccccc3nc2n(CC2CCCO2)c1=NC(=O)c1ccccc1Br (centres undefined),5.77%,–
COc1ccc(-c2cc(C(=O)NCc3cc(OC)c(OC)c(OC)c3)[nH]n2)cc1,-15.3%,–
COC(=O)c1cc(NC(=O)c2cnc(SC)nc2-c2ccccc2)cc(C(=O)OC)c1,2.05%,–
COc1ccc2ccccc2c1/C=N/NC(=O)c1cc(C)[nH]n1,-26%,–
CCOC(=O)N1CCN(C(=O)CSc2nc(=O)n3cccc(C)c3n2)CC1,8.46%,–
O=C(Nc1ccc(F)cc1F)c1ccc2c(=O)n3c(nc2c1)CCCCC3,-1.2%,–
O=C(NCc1ccc2c(c1)CCN2C(=O)c1ccccc1)c1ccccc1,-10.7%,–
CCc1ccccc1N(C)C(=O)C1CCCN(c2ncnc3onc(-c4ccc(F)cc4)c23)C1 (centres undefined),6.53% [at 57.1 µM],–
CC(C)CNc1ncnc2c1nnn2C,-10.3%,–
CCCCCCC(=O)Nc1nc(C)c(-c2csc(Nc3cccc(OC)c3)n2)s1,–,50.1 µM (active)
CCc1ccc(NC(=O)CCS(=O)(=O)c2cc3c(cc2Cl)NC(=O)CO3)cc1,-4.74%,–
Cc1ccc(-c2nc3ccccn3c2Nc2c(C)cccc2C)o1,–,28.2 µM (active)
Cc1ccc2oc3c(c(=O)c2c1)C(c1ccc([N+](=O)[O-])cc1)N(CCCN1CCOCC1)C3=O (centres undefined),-0.558%,–
CCNCCC(=O)N1c2ccccc2Sc2ccc(NC(=O)OCC)cc21,6.36%,–
COc1ccc(OC)c(CNC(=O)Cn2nc(C)c3c(C)n(-c4ccccc4)nc3c2=O)c1,-15.4%,–
O=C(Nc1cc(C(F)(F)F)ccc1Cl)c1nc2ccccc2nc1N1CCCCC1,-31.3%,–
Cc1ccccc1CNC(=O)CCCn1nc(C)c2sc3ccccc3c2c1=O,-3.88%,–
CC(=O)c1cc(C#N)c(N2CCCCC2)nc1C,–,56.2 µM (active)
CN(C)S(=O)(=O)c1ccc(C(=O)N(Cc2cccnc2)c2nc3c(F)cc(F)cc3s2)cc1,1.49%,–
C=CCSc1nnc(N2C(=O)C(O)=C(C(=O)c3ccco3)C2c2ccc(F)cc2)s1 (centres undefined),–,50.1 µM (active)
CCOc1ccc(-c2nonc2NC(=O)c2oc3ccc(C)cc3c2C)cc1OCC,1.66%,–
O=C(Nc1cccnc1)c1ccc(Cl)cc1[N+](=O)[O-],-25.8%,–
O=[N+]([O-])c1cc(C(F)(F)F)ccc1NN=C1CCCC1,–,10 µM (active)
COc1cc(C)ccc1OCCSc1nc2ccc(NC(=O)c3ccc(C)cc3)cc2s1,-4.01%,–

Compound,"activity change, negative = inhibition",Potency
O=C(Nc1ccccc1)c1ccco1,6.6%,–
CCOC(=O)c1c(NC(=O)CSc2nccc(=O)[nH]2)sc(C)c1C,-9.27%,–
Cc1ccc(C)n1C(Cc1ccccc1)C(=O)O (centres undefined),–,39.8 µM (active)
O=C(NCCCn1ccnc1)c1ccccc1F,5.41%,–
Cc1ccc(Cl)cc1NC(=O)CCS(=O)(=O)c1ccc(Br)s1,-11.7%,–
Cc1ccc(C(=O)N2CCc3cc(CNC(=O)c4ccc(Br)cc4)ccc32)cc1,-10.7%,–
CC(=O)c1cc(C#N)c(SCC(=O)C(C)(C)C)nc1C,-24.6%,–
CCOC(=O)c1cc2c(=O)n3ccccc3nc2n(CC2CCCO2)c1=NC(=O)c1ccccc1F (centres undefined),3.27%,–
COc1ccc(CCNC(=O)c2c3c(nc4ccccc24)C(=O)N(C2CCCCC2)C3)cc1OC,-11.2%,–
CCCCN1C(=O)/C(=C2/C=CC=CN2C)SC1=S,–,44.7 µM (active)
CCn1cc2nc(SCc3cccc(F)c3)n(CCc3ccccc3)c(=O)c2n1,2.73%,–
Oc1ccccc1-c1nc(/C=C/c2ccc(F)cc2)no1,2.43%,–
Cc1ccc(S(=O)(=O)c2cn(Cc3ccccc3)c3cc(N4CCCC4)c(F)cc3c2=O)c(C)c1,4.01%,–
Cc1cccc(C(=O)Nc2ccc(-c3nc4ncccc4o3)cc2C)c1,-1.15%,–
O=C(CN1CCCCCC1)NCCN1C(=O)S/C(=C\c2ccccc2Cl)C1=O,-16%,–
COc1cccc(N=C2SC(C(=O)Nc3cccc(Cl)c3)CC(=O)N2C)c1 (centres undefined),0.78%,–
Cc1ccc(C)c(Nc2nnc(-c3ccc(C)c(S(=O)(=O)N4CCCCC4)c3)c3ccccc23)c1,-2.85%,–
CCn1c(SCc2cccc(C(=O)O)c2)nnc1-c1ccc(Cl)cc1,-9.13%,–
O=C(NCCCc1ccccc1)C(=O)c1c[nH]c2ccccc12,-19%,–
COc1ccccc1-c1nc(C(F)(F)F)c(OC)o1,14.6%,–
CCc1ccc(C2CC(=O)c3c([nH]c(C(=O)OCc4ccc(C)cc4)c3C)C2)cc1 (centres undefined),-5.92%,–
COc1ccc(CNc2nc(-c3ccc(Cl)cc3)cc(C(F)(F)F)n2)cc1,146%,–
O=C(NC(=S)Nc1ccccc1C(=O)O)c1ccc(-c2ccc(Br)cc2)o1,–,44.7 µM (active)
CC1CCCCN1S(=O)(=O)c1ccc(F)c(C(=O)Nc2ccccc2C(F)(F)F)c1 (centres undefined),5.64%,–

# Source: PubChem BioAssay AID504333 (National Center for Advancing Translational Sciences (NCATS), 2011)
